According to PubChem BioAssay AID1851 (National Center for Advancing Translational Sciences (NCATS), 2009):
Hit rate of the full screen: of about 16,000 compounds, about 4,000 (25%) were called active. Inconclusive results (about 26%) are left out. These entries were drawn from the full list. Unmarked numbers belong to inactive results. The call rests on the fitted dose curve; in most records, active means well fitted curve in the direction sought with a large enough effect; inconclusive means small, poorly fitted or top-dose-only effect, or effect the other way; inactive means no such curve, though single readings can be large or run the other way.

molecular target: Cytochrome P450 2C9 (Homo sapiens) (UniProt P11712); test: Cytochrome panel assay with activity outcomes; settings: recombinant CYP, pro-luciferin dealkylation, luminescence, p450-cyp2c9; series mostly up to 57.1 µM
Sequence (P11712 whole entry, looked up): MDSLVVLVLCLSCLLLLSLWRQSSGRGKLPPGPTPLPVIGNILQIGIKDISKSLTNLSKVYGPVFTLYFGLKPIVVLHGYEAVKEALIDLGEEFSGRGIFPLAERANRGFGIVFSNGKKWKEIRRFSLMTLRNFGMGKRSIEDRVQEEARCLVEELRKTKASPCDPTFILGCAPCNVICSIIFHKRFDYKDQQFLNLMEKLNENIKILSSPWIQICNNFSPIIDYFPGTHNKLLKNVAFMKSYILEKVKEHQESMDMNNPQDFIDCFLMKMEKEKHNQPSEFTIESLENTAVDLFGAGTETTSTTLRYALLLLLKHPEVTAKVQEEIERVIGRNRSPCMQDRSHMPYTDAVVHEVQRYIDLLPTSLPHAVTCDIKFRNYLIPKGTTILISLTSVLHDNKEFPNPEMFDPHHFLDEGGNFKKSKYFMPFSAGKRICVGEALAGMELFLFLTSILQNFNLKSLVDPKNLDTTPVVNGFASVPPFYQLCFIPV
On the % scale 0 is the no-effect control and ±100 the full control effect.

| Structure (SMILES) | AC50 | activity, negative = inhibition |
| --- | --- | --- |
| CSc1nsc(SC)c1NC(=O)OCc1ccccc1 | 10 µM (active) |  |
| Cc1cc2cc3c(cc2nc1SCC(=O)Nc1c(C)cccc1C)CCC3 | 4.47 µM (active) |  |
| Cc1ccc(-c2cnc(NC(=O)CCC(=O)N3CCCCC3)n2C)cc1 | inactive |  |
| Cc1c(Br)c([N+](=O)[O-])nn1C(C)C(=O)Nc1nccs1 (centres undefined) | 3.55 µM (active) |  |
| CCN(CC)CCCCCCCCOC(=O)c1cc(OC)c(OC)c(OC)c1 | inactive |  |
| OC(Cc1nc2ccccc2[nH]1)c1ccccc1Cl (centres undefined) | 14.1 µM (active) |  |
| Cc1ccc(NC(=O)Nc2ncccc2C)cc1 | 28.2 µM (active) |  |
| COCCNc1nc(-c2ccccc2C(F)(F)F)nc2ccccc12 |  | -9.26% [at 2.29 µM] |
| CC(=O)Nc1c(I)c(C(=O)N[C@H]2[C@@H](O)[C@H](O)[C@H](CO)O[C@@H]2O)c(I)c(N(C)C(C)=O)c1I | inactive |  |
| C[C@@]1(C(NC(=O)Cc2ccccc2)c2ccc(-c3ccccc3)cc2)C[C@H]1C1CCCCC1 (some centres undefined) | inactive |  |
| CCOc1cc(CNCCO)c(Cl)cc1OCC(=O)NCCc1ccccc1 | inactive |  |
| CC(=O)[C@H]([C@@H](c1ccccc1)N1CCOCC1)N1CCOCC1 |  | -15.9% [at 11.4 µM] |
| CCN1C(=O)CC(N2CCN(CC(=O)NC(C)C)CC2)C1=O (centres undefined) | inactive |  |
| CC1Cc2ccccc2N1C(=O)CSCC(=O)O (centres undefined) | inactive |  |
| Cc1nc(Oc2ccc(Cl)cc2)c2oc3ccccc3c2n1 | inactive |  |
| COc1ccc(-n2c(=O)c(-c3ccc(F)cc3)nc3cncnc32)cc1 | inactive |  |
| COc1ccc(CN(CCN(C)C)c2ccccn2)cc1 | inactive |  |
| CC(C)(O)C#Cc1ccc(C(=O)NCc2cccs2)s1 | 25.1 µM (active) |  |
| Nc1ccc(C(=O)C[C@H](N)C(=O)O)cc1O |  | -13.6% [at 11.4 µM] |
| CN(C(=O)c1cnc(N2CCN(c3ncccn3)CC2)c2ccccc12)c1ccc(Cl)cc1 | 5.01 µM (active) |  |
| COc1cccc(Cn2c(=O)c(-c3ccccc3)nc3cnc(N4CCN(C)CC4)nc32)c1 | inactive |  |
| C[n+]1ccccc1/C=N\O | inactive |  |
| Cc1ccc2c(c1)/C(=N/OC(=O)c1ccc(F)cc1)CCS2 | inactive |  |
| Cc1ccc(NC(=O)CCN2C(=O)c3ccncc3C2=O)cc1 | 14.1 µM (active) |  |
| O=c1oc2ccccc2cc1-c1csc(NN=C2CCCCC2)n1 | 3.55 µM (active) |  |
| COc1ncc2ncc(=O)n(Cc3cccs3)c2n1 | inactive |  |

| Structure (SMILES) | AC50 | activity, negative = inhibition |
| --- | --- | --- |
| O=S(=O)(c1ccccc1)N1CCC2(CCN(c3ncccn3)CC2)CC1 | inactive |  |
| CN(C)CCn1c(CO)nc2c1c(=O)n(C)c(=O)n2C |  | 0.0092% [at 11.4 µM] |
| C=CCSc1nc2ccccc2n1C(=O)/C=C/c1cc(OC)c(OC)c(OC)c1 | 7.94 µM (active) |  |
| Cc1c(Cl)cnc(NC(=O)COC(=O)CCS(=O)(=O)c2ccccc2)c1Cl | inactive |  |
| CCC(NC(=O)Nc1cc(OC)c(OC)c(OC)c1)(C(F)(F)F)C(F)(F)F | 14.1 µM (active) |  |
| CCOC(=O)N1CCN(C(=O)c2cccn3c(=O)c4cc(Cl)ccc4nc23)CC1 | 8.91 µM (active) |  |
| Cc1nc2nc(C)c(CCC(=O)NCCCN3CCN(c4cccc(Cl)c4)CC3)c(C)n2n1 | inactive |  |
| CC(=O)N1CCC[C@@]2(CCN(Cc3ccccc3)C2)C1 | inactive |  |
| C/C=C\C(=O)N(CC)c1ccccc1C | inactive |  |
| CN(C)C(=O)c1ccc(-c2cc(NCc3cccnc3)ncn2)cc1 |  | 17.1% [at 2.29 µM] |
| COc1ccc(C(C(=O)Nc2ccc(F)cc2)N(C(=O)Cn2nnc3ccccc32)C2CC2)cc1 (centres undefined) | 12.6 µM (active) |  |
| CCC(C)NS(=O)(=O)c1ccc(OCC(=O)Nc2ccc3c(c2)OCCO3)cc1 (centres undefined) | 3.98 µM (active) |  |
| CN(C)CC/C=C1\c2ccccc2COc2ccccc21 | inactive |  |
| N#Cc1cccc(NC(=O)N2CCC3(CC2)CCN(C(=O)c2ccco2)CC3)c1 | inactive |  |
| CCCCN(CC)S(=O)(=O)c1ccc(C(=O)Nc2nnc(CSC)o2)cc1 | 0.891 µM (active) |  |
| O=C(c1cc(C(F)(F)F)cc(C(F)(F)F)c1)N1CCC2(CC1)CCN(c1ccncc1)CC2 | inactive |  |
| Cc1ccc(N2C(=O)CC(c3ccsc3)C3=C2CC(C)(C)CC3=O)cc1 (centres undefined) | 3.98 µM (active) |  |
| COc1ncc2nc(-c3cn(C)c4ccccc34)c(=O)n(C)c2n1 | inactive |  |
| CCC1(O)c2ccccc2-c2ncccc21 (centres undefined) | inactive |  |
| Cc1ccccc1-c1cncnc1NCc1cccs1 |  | 0.654% [at 2.29 µM] |
| CN1CCN(c2ncc3ncc(=O)n(-c4ccccc4)c3n2)CC1 | inactive |  |
| CC(=O)N(/N=C1\Sc2ccccc2C1=O)c1ccccc1C | 14.1 µM (active) |  |
| Cc1cc(C)cc(N(CC(=O)NCCSc2ccccn2)S(=O)(=O)c2ccccc2)c1 | 0.282 µM (active) |  |
| O=c1c(-c2ccccc2)nc2cnc(N3CCNCC3)nc2n1C1CC1 | 0.158 µM (active) |  |
| CCOC(=O)c1nc(N)sc1C(=O)OCC | inactive |  |
| O=[N+]([O-])c1ccc2ncccc2c1CCc1c([N+](=O)[O-])ccc2ncccc12 |  | 13% [at 11.4 µM] |

| Structure (SMILES) | AC50 | activity, negative = inhibition |
| --- | --- | --- |
| CC(C)COP(=O)(OCC(C)C)C(O)c1ccccc1F (centres undefined) | inactive |  |
| CN(C)c1ccc(N=C/C=C2\N(C)c3ccccc3C2(C)C)cc1 | inactive |  |
| O=C1[C@H]2[C@H]3[C@H](O)[C@H](O)C/C(=N/OC[C@@H](O)COCc4ccco4)[C@H]3CC[C@@H]2C(=O)N1Cc1ccc2c(c1)OCO2 |  | 12.6% [at 11.4 µM] |
| O=C(O)c1cccnc1C(=O)O | inactive |  |
| Nc1[nH]n2c(=O)cc(-c3ccccc3)nc2c1N=Nc1ccccc1 | 15.8 µM (active) |  |
| O=S(=O)(c1ccccc1)N1CCC2(CCCN(c3cccc(-c4ccccc4)c3)C2)CC1 | inactive |  |
| c1ccc2c(CC3=NCCN3)cccc2c1 | inactive |  |
| CS(=O)(=O)N1CCC2(CCCN(c3ccncc3)C2)CC1 | 0.0794 µM (active) |  |
| O=C(CSc1nnc(-c2ccncc2)n1Cc1ccccc1)Nc1nccs1 | 10 µM (active) |  |
| COCCCNC(=O)c1ccc2c(=O)n(CC3CCCO3)c(=S)[nH]c2c1 (centres undefined) | inactive |  |
| Cc1ccc(OCC(=O)NNC(=O)c2cc3ccccc3o2)cc1 | inactive |  |
| O=C(Nc1nccs1)C1Cc2ccccc2CN1S(=O)(=O)c1ccc(F)cc1 (centres undefined) | 12.6 µM (active) |  |
| Fc1ccc(Cn2c(SCc3ccc(F)c(C(F)(F)F)c3)nnc2C(F)(F)F)cc1 | 7.08 µM (active) |  |
| COC(=O)N1CCC2(CC1)CN(c1ccccn1)C2 | inactive |  |
| CCc1cc(C(c2ccccc2OC)N2CCOCC2)c(NC(=O)c2ccccc2)s1 (centres undefined) | 1.58 µM (active) |  |
| O=C(O)CC[C@@H](C(=O)O)N1C(=O)c2ccccc2C1=O | inactive |  |
| COc1ncc2nc(-c3cccs3)c(=O)n(-c3ccccc3)c2n1 | inactive |  |
| O=C1CCCC=C1[C@@H](O)COCc1ccccc1 |  | 3.8% [at 11.4 µM] |
| O=C(c1cc(C(F)(F)F)cc(C(F)(F)F)c1)N1CCC[C@@]2(CCN(Cc3ccncc3)C2)C1 | 0.0794 µM (active) |  |
| CCCCC(=O)OCc1cn(-c2ccc(Cl)cc2)nn1 | 17.8 µM (active) |  |
| O=C1N(c2ccccc2)c2ccccc2C1(Cc1ccncc1)Cc1ccncc1 | 7.94 µM (active) |  |
| CC12CCC(C(=O)O)(C/C1=N\O)C2(C)C (centres undefined) | inactive |  |
| CN(C)CC/C=C1\c2ccccc2CSc2ccccc21 | inactive |  |
| O=C(Nc1ccccc1)N1CC[C@@]2(CCCN(C(=O)c3cc(C(F)(F)F)cc(C(F)(F)F)c3)C2)C1 | inactive |  |
| CN(C)c1ccc(-c2nc(NCCN3CCOCC3)c3ccccc3n2)cc1 |  | 10.3% [at 2.29 µM] |
| Cc1ccc(S(=O)(=O)N[C@H](C(=O)Oc2ccc3c(C(F)(F)F)cc(=O)oc3c2)c2ccccc2)cc1 | 10 µM (active) |  |

| Structure (SMILES) | AC50 | activity, negative = inhibition |
| --- | --- | --- |
| O=C1CSc2ccc(C(=O)NCCC3=CCCCC3)cc2N1 | inactive |  |
| CCOC(=O)C1=C(O)/C(=C/c2cc(OC)c(OC)c(OC)c2)N=C1C | inactive |  |
| COc1ccc(-n2c(=O)c(C)nc3cnc(OC)nc32)cc1 | inactive |  |
| Cn1c(=O)n(C)c2cc(S(=O)(=O)O)ccc21 | inactive |  |
| COc1ccc(C(=O)Nc2ccc(C(=O)OCC(=O)c3ccccc3)cc2)cc1 | inactive |  |
| CCOc1ccc(/C(O)=C2/C(=O)C(=O)N(CCCn3ccnc3)C2c2cccs2)cc1Cl (centres undefined) | 5.01 µM (active) |  |
| CC(C)(C)c1ccc(C(=O)Nc2ccc(NC(=O)c3ccco3)cc2)cc1 | 8.91 µM (active) |  |
| COc1cc(O)oc1C=Nc1ccc(Cl)cc1 | 22.4 µM (active) |  |
| CCOC(=O)c1cnc(SCCc2ccccc2)nc1N | 11.2 µM (active) |  |
| COC(=O)C1CC1C(NC(=O)[C@@H]1CCCN1)c1ccccc1 (some centres undefined) | inactive |  |
| COc1cccc2c1OC1(C)CC2/C(=C(\C)O)C(=O)N1 (centres undefined) | inactive |  |
| O=C(NCc1ccccc1)C(c1ccc(F)cc1)N(Cc1ccco1)C(=O)c1ccccn1 (centres undefined) | 15.8 µM (active) |  |
| Cc1c(Cl)c([N+](=O)[O-])nn1Cc1ccc(C(=O)N/N=C\c2cc(Cl)ccc2O)o1 | 3.98 µM (active) |  |
| N[C@H](C(=O)O)[C@H](N)C(=O)O |  | 17.2% [at 11.4 µM] |
| CN1CCCC[C@@H]1CCN1c2ccccc2Sc2ccc(S(C)=O)cc21 (some centres undefined) | inactive |  |
| COCCNc1ncnc2ccc(-c3ccoc3)cc12 |  | 0.323% [at 2.29 µM] |
| Cc1cnc(CNc2nc(-c3ccccc3C(F)(F)F)nc3ccccc23)cn1 |  | -16.4% [at 2.29 µM] |
| COc1ccc(OC)c2[nH]c(=O)c(CCNS(=O)(=O)c3ccc(C)cc3)cc12 | 3.55 µM (active) |  |
| CN(C)S(=O)(=O)Oc1ccc(Cl)cc1C(=O)Nc1cccc(C(F)(F)F)c1 | 7.94 µM (active) |  |
| O=C(CSc1nc2nc(-c3cccs3)cc(C(F)(F)F)c2c(=O)[nH]1)NCc1ccco1 | 0.631 µM (active) |  |
| NS(=O)(=O)c1cc2c(cc1Cl)N[C@@H](C(Cl)Cl)NS2(=O)=O | inactive |  |
| CCCNC(=O)OC[C@@H]1O[C@H](CCO/N=C(\C)CCN2CCc3nc(-c4ccccc4)c(-c4ccccc4)cc3C2)C=C[C@@H]1Oc1ccc(OC)cc1 | 2 µM (active) |  |
| Fc1ccc(Nc2ncncc2-c2ccccc2C(F)(F)F)cc1 |  | -4.04% [at 2.29 µM] |
| C=CCN1CCN(c2nc3ccccc3nc2C#N)CC1 | 20 µM (active) |  |
| CCOc1ccc(N(C(=O)/C=C/C(=O)Nc2cc(C)on2)C(C(=O)NC2CCCC2)c2ccccc2C)cc1 (centres undefined) | 3.16 µM (active) |  |
| CCC(=O)Nc1nnc(C(C)(C)C)s1 | inactive |  |
